Results as given in PubChem BioAssay (NCATS).
Values without a mark were called inactive. Activity calls are given as the source filed them. No rule for the calls is given here.

tested on: HIV-1 nucleocapsid protein NCp7 (binding to TG oligonucleotide); test: HIV Nucleocapsid (AID 346); conditions: HIV-1 NC / fluorescein-TGTGTGTG probe, fluorescence polarization;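 also: potency is for inhibitors that block NC binding and lower polarization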
How it was run: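 10 nM TG4xF probe with 100 nM nucleocapsid protein in high-salt Hepes pH 7.5 (250mM NaCl) containing 1uM ZnCl2 and reducing agents. Compound inhibition of binding was read as fluorescein polarization after 1 hr at room temperature.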
Potency is read from the fitted curve at half-maximal effect.

SMILES | Potency
CS(=O)(=O)Nc1cccc(-c2cc(Nc3ccccc3)ncn2)c1 | > 20 µM
CN(Cc1ccco1)c1cc(-c2cccc(NS(C)(=O)=O)c2)ncn1 | > 20 µM
c1nc(NC2CCNCC2)c2cc(-c3ccoc3)ccc2n1 | > 20 µM
CS(=O)(=O)Nc1cccc(-c2ccc3ncnc(NCc4cccnc4)c3c2)c1 | > 20 µM
COC(=O)N1CCC2(CCCN(Cc3ccccc3OC)C2)CC1 | > 20 µM
CCNc1ncc2nc(-c3cn(C)c4ccccc34)c(=O)n(-c3ccc(OC)cc3)c2n1 | 3.86 µM (active)
Cc1cccc(CNc2ccnc(-c3ccccc3C(F)(F)F)n2)c1 | > 20 µM
N#Cc1ccc(CN2CCC3(CC2)CCN(C(=O)c2cccc(F)c2)CC3)cc1 | > 20 µM
COc1cccc(-c2nccc(NCc3ccccc3)n2)c1 | > 20 µM
O=C(c1ccncc1)N1CCC2(CC1)CN(c1ccccn1)C2 | > 20 µM
O=c1c(-c2cccs2)nc2cnc(Oc3ccccc3)nc2n1-c1ccccc1 | > 4 µM
Cn1cccc1C(=O)N1CCC2(CCCN(c3ncccn3)C2)CC1 | > 20 µM
Cn1c(=O)c(CCc2ccccc2)nc2cnc(Nc3ccccc3)nc21 | > 20 µM
COCCNc1ncnc2ccc(-c3ccccc3C)cc12 | > 20 µM
COc1ccc(-c2nc3cnc(N4CCOCC4)nc3n(CCC#N)c2=O)cc1 | > 20 µM
O=C(c1csnn1)N1CCC2(CC1)CCN(c1ncccn1)CC2 | > 20 µM
CN(C)c1ccc(-c2ccc3ncnc(N4CCNCC4)c3c2)cc1 | > 20 µM
CC(=O)NCCNc1nc(-c2ccc(C(=O)N(C)C)cc2)nc2ccccc12 | > 20 µM
Cn1cc(-c2nc3cnc(Oc4ccccc4)nc3n(Cc3cccs3)c2=O)c2ccccc21 | > 20 µM
Cc1noc(C)c1C(=O)N1CCC[C@@]2(CCN(C(=O)NC(C)C)C2)C1 | > 20 µM
COc1ccccc1CNc1ccnc(-c2ccc(N(C)C)cc2)n1 | > 20 µM
O=c1cnc2cnc(Oc3cccc(Cl)c3)nc2n1C1CC1 | > 20 µM
COCCNc1nc(-c2ccccc2C)nc2ccccc12 | > 20 µM
CN(C)c1ncc2nc(-c3ccc(Cl)cc3)c(=O)n(C3CC3)c2n1 | > 20 µM
COc1ccc(-c2nc3cnc(N4CCOCC4)nc3n(Cc3cccs3)c2=O)cc1 | > 20 µM
